In the library only some 18% were active in any assay of this set; here they are far more common.
TDP1 cell CPT: qHTS for Inhibitors of human tyrosyl-DNA phosphodiesterase 1 (TDP1): qHTS in cells in presence of CPT | chicken DT40 Tdp1-/-;hTDP1 cells + 20 nM CPT, ATP luminescence, 48 h | Potency, µM (top dose mostly 46.2 µM), for the others: top-dose activity change, negative = growth inhibition, actives largely listed as inhibitors | 420,000 tested, 12% active; note: nearly all actives have a fitted effect of over 55% in size
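Cell growth measured by CellTiter-Glo luminescence after a minimum 48 h, 37 C compound exposure with 20 nM CPT in Tdp1-knockout DT40 cells stably expressing hTDP1, seeded 400/well; qHTS titration format.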
TDP1 block: qHTS Assay for Inhibitors of Tyrosyl-DNA Phosphodiesterase (TDP1). AID 485290, 2010. Tyrosyl-DNA phosphodiesterase 1 (Homo sapiens), Q9NUW8. recombinant TDP1, AlphaScreen DNA substrate cleavage. Potency, µM (titrated, usually from 130 µM), inactives show at the highest dose activity change, negative = inhibition, most hits filed as inhibitors. 350,000 tested, 0.28% active; note: nearly all actives have a fitted effect of over 40% in size
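AlphaScreen read-out: signal falls as enzyme removes the 3' tyrosine-FITC from a 5'-biotinylated DNA oligo (15 nM, 5 min, RT). Enzyme was E. coli-made recombinant Tdp1 at 1 nM, exposed to compound for 15 min beforehand; beads 10 ug/ml, 10 min.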
PLK1 PBD inh: qHTS for Inhibitors of PLK1-PDB (polo-like kinase 1 - polo-box domain): Primary Screen; Plk1 PBD binding of FITC phosphopeptide, fluorescence polarization; Potency, µM, inactives show max response, negative = inhibition, hits mostly inhibitors; 360,000 tested, 2.8% active; AID 720504, 2013; note: series mostly up to about 57 µM; nearly all actives have a fitted effect of over 65% in size
Target sequence (P53350 whole entry, looked up, the tested form may be a part): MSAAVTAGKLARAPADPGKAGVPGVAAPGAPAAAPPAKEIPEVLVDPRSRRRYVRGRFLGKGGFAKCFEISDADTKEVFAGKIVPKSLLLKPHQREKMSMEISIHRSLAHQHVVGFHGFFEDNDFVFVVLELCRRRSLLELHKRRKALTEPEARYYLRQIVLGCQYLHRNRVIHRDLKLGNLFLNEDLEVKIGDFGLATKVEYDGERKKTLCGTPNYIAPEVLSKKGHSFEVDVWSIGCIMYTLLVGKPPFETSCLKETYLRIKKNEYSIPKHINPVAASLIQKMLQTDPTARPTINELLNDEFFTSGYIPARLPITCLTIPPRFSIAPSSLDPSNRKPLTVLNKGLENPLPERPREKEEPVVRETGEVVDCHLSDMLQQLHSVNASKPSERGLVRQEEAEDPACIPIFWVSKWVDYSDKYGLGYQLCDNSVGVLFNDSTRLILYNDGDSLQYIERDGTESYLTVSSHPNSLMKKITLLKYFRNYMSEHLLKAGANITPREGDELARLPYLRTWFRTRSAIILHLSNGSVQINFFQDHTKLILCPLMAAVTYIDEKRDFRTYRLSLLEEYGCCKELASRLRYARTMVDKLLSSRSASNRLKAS
VDR inhibitor: Inhibitors of the vitamin D receptor (VDR): qHTS; VDR-SRC2-3 peptide fluorescence polarization, 2 h; Potency, µM, for the others: max response, negative = inhibition, hits mostly inhibitors; 400,000 tested, 0.93% active
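Signal is fluorescence polarization, reporting how far test compounds block the interaction of VDR with the SRC2-3 coregulator peptide after a 2 h room-temperature incubation.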
GCN5L2 inh: qHTS Assay for Inhibitors of GCN5L2 | AID 504327, 2011 | Potency, µM (titrated, usually from 58.9 µM), without a hit: at the highest dose activity change, negative = inhibition, actives largely listed as inhibitors | 390,000 tested, 0.21% active | Histone acetyltransferase KAT2A (Homo sapiens), Q92830 | GCN5L2 HAT assay, ThioGlo1 CoA-SH fluorescence
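Compounds, pin-transferred from DMSO stocks, meet 20nM GCN5L2 for 15 min before the reaction begins with H3(1-25) peptide (75uM) and acetyl-CoA (70uM). Thiol-reactive ThioGlo1 reports CoA release over 20 min at room temperature.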
TDP1 cell noCPT: qHTS for Inhibitors of human tyrosyl-DNA phosphodiesterase 1 (TDP1): qHTS in cells in absence of CPT; DT40 Tdp1-/- hTDP1 cells, no CPT, ATP luminescence, 48 h; Potency, µM (titrated, usually from 46.2 µM), inactives show at the top dose activity change, negative = growth inhibition, hits mostly inhibitors; 420,000 tested, 15% active; AID 686978, 2013; note: nearly all actives have a fitted effect of over 55% in size
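Chicken DT40 Tdp1-/- cells complemented with human TDP1, screened without camptothecin (DMSO vehicle only), 400 cells/well. Compounds pin-transferred, cells incubated at 37 °C for at least 48 hr. Growth read as ATP-dependent luminescence (CellTiter-Glo, 30 min at RT).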
* marks the source's active call; other numbers are inactive results; ? = inconclusive; / = no result shown; ! = repeats disagree; [ ] = dose if it differs, or a comment. Calls come from the whole dose curve; as a rule, active = well fitted curve in the direction sought with a large enough effect; inconclusive = small, poorly fitted or top-dose-only effect, or another doubt; inactive = no such curve, though single readings can be large; an effect the other way counts as inactive or inconclusive. % is set by controls: 0 for no effect and ±100 for the full control effect; potency is the fitted concentration of half-maximal effect.

SMILES	TDP1 cell CPT	TDP1 block	PLK1 PBD inh	VDR inhibitor	GCN5L2 inh	TDP1 cell noCPT
O=C1CC/C=C\C[C@@H](CC(=O)N(CCO)Cc2ccccc2)C(=O)N2CCC[C@H]2CO1	6%	1%	2%	10%	-6%	-14%
CC(=O)N1CCN(CC(=O)Nc2sccc2C#N)CC1	-16%	2%	24µM*	-5%	-2%	-5%
Cc1ccsc1C(=O)N(C)C1CCS(=O)(=O)C1 (centres undefined)	3%	0%	5%	20%	-2%	14%
CC1CCN(CCOCCOc2ccccc2-c2ccccc2)CC1	23µM*	1%	2%	-6%	-4%	?
Cc1ccc(S(=O)(=O)NNC(=O)c2cccs2)c(C)c1	-17%	3%	2%	3%	3%	-15%
O=C(CCNC(=O)N1CC(=O)Nc2ccccc21)NCc1ccccc1	3%	/	4%	/	/	-2%
O=C(c1cnccn1)N1CCC2(CC1)CCN(c1ncccn1)CC2	-6%	/	/	-4%	-4%	-9%
CC[C@H](C)[C@H](NC(=O)CNC(=O)[C@@H](NC(=O)[C@@H](NC(=O)[C@H](Cc1ccc(O)cc1)NC(=O)[C@H](CC(C)C)NC(=O)[C@H](C)NC(=O)[C@H](CCC(N)=O)NC(=O)CNC(=O)[C@@H]1CCCN1C(=O)CNC(=O)[C@H](Cc1ccccc1)NC(=O)[C@H](Cc1cnc[nH]1)NC(=O)[C@@H](NC(=O)CNC(=O)[C@H](CCCNC(=N)N)NC(=O)[C@H](CCCNC(=N)N)NC(=O)[C@@H](NC(=O)[C@H](CC(N)=O)NC(=O)[C@@H](N)CS)[C@@H](C)O)[C@@H](C)CC)[C@@H](C)O)[C@@H](C)O)C(=O)O	/	13%	/	?	1%	/
OC(c1cccc(Cl)c1)c1nc(-c2cnc3ccccc3c2)cs1 (centres undefined)	26µM*	/	5%	/	/	13µM*
CCOc1ccccc1NC(=O)Cn1c(=O)n(-c2ccc(Cl)cc2)c(=O)c2oc3ccccc3c21	-15%	-8%	/	-5%	-5%	-13%
COc1ccc(/C=N/NC(=O)c2cc(-c3ccccc3)nc3ccccc23)c(OC)c1	15µM*	/	-6%	-10%	-2%	?
Cc1ccc(NC(=O)C(=O)NCCOc2ccccc2Cl)cc1	?	2%	4%	1%	0%	-29%
O=C(Nc1cccc(S(=O)(=O)N2CCCCCC2)c1)c1ccc2ccccc2n1	?	2%	2%	-6%	-8%	18µM*
CC1(C)OC(=O)C2=C(C[C@@H](CCc3ccccc3)O[C@@H]2c2ccc(Cl)cc2)O1	?	/	-7%	/	/	?
Cc1csc(=O)n1CCC(=O)OCC(=O)c1c(N)n(CC(C)C)c(=O)n(C)c1=O	18µM*	-6%	-7%	-17%	3%	15µM*
COc1ccc(CNC(=O)C(=O)NCC(c2cccnc2)N2CCN(c3ccccc3F)CC2)cc1 (centres undefined)	12µM*	1%	/	13%	1%	18µM*
COC(=O)C(CC(C)C)N(Cc1cc(OC)cc(OC)c1)S(=O)(=O)c1ccccc1Br (centres undefined)	?	-4%[56.1 µM]	-10%	-15%	-17%	?
CCn1c(SCC(=O)c2ccccc2)nnc1-c1ccoc1C	-3%	0%	-18%	-15%	0%	-15%
c1cnc2cc3c(cc2n1)[C@@H]1CNC[C@H]3C1	2%	/	/	/	/	6%
O=C(Nc1nc2ccccc2n1CCOc1ccccc1)c1ccco1	15µM*	13%	-7%	-13%	-2%	15µM*
O=S(=O)(NCCOCC(F)(F)C(F)F)c1ccc2oc3ccccc3c2c1	26µM*	9%	1%	6%	-5%	13µM*
CO/N=C\c1ccc(C(=O)N2[C@H](c3ccc(C)cc3)[C@@H](C)CC[C@H]2C(=O)OC)cc1	/	5%[21 µM]	/	/	/	/
O=C(Nc1ccc(F)cc1)C(c1ccnc2ccccc12)N1CCN(c2cccc(C(F)(F)F)n2)CC1 (centres undefined)	?	/	7%	/	/	21µM*
Cc1c(C(=O)N2CCN(Cc3ccc4c(c3)OCO4)CC2)sc2ncnc(N3CCN(c4ccccc4F)CC3)c12	18µM*	3%	3%	-7%	0%	8.2µM*
COC(=O)C1=C(C(=O)OC)[C@@H]2N(Cc3ccccc3)c3ccccc3[C@@]23C[C@@H](C(=O)OC)N(C(=O)c2ccc(Br)cc2)C3=N1	?	12%[12.3 µM]	-4%	-7%	-1%	18µM*
SMILES	TDP1 cell CPT	TDP1 block	PLK1 PBD inh	VDR inhibitor	GCN5L2 inh	TDP1 cell noCPT
COc1cccc(CNC(=O)CSc2ncc(S(=O)(=O)c3ccc(Br)cc3)c(=O)[nH]2)c1	-3%	2%	/	-5%	-1%	16%
Cc1ccc(-c2n[nH]c(=S)n2/N=C/c2c(C)nn(-c3ccccc3)c2C)cc1	?	-5%	-5%	-1%	16%	16µM*
CCC(C(=O)Nc1ccc(C(=O)OC)cc1)n1c(=O)c(-c2ccccc2NC(C)=O)nc2ccccc21 (centres undefined)	15µM*	9%	/	-4%	-6%	3.3µM*
O=C(Cn1c(=O)oc2ccccc21)NCc1ccccc1Cl	?	3%	/	11%	-6%	?
Oc1ccc(Nc2nc(-c3ccc4ccccc4c3)cs2)cc1	/	12%	/	/	-14%	/
COc1ccccc1C1CCCN1Cc1nc(-c2ccc(C)s2)oc1C (centres undefined)	18µM*	5%	-6%	1%	-17%	?
CC1(C)CC(=O)C2=C(C1)NC(Nc1nc3ccccc3o1)=NC2c1ccccc1 (centres undefined)	2.8µM*	-2%	/	10%	/	2.8µM*
C=Cc1ccc(Cn2c(=O)n(-c3ccc(C)cc3)c(=O)c3c2c2cc(OC)ccc2n3C)cc1	?	0%	/	5%	1%	26µM*
COc1ccccc1OCCCOc1ccc(/C=C2\SC(=O)NC2=O)cc1OC	16µM*	/	?	-7%	-14%	13µM*
Cc1cccc(Cn2c(C)c(C)c3cc(C(=O)NCc4ccco4)ccc32)c1	16µM*	8%	/	13%	-2%	23µM*
COc1cc(OC)cc(C(=O)N[C@H](C(=O)Nc2nc3ccc(S(C)(=O)=O)cc3s2)C(C)C)c1	-3%	5%	4%	2%	-7%	14%
O=C(O)Cc1cccc(=O)c(O)c1C(=O)O	4%	/	?	11%	/	-2%
CCCCOc1cccc(C(=O)Nc2cccc3ccc(C)nc23)c1	?	6%	/	23%	3%	23µM*
CCN(CC)C(=O)Cn1cc(C(=O)C(=O)N2CCN(c3ccc(OC)cc3)CC2)c2ccccc21	-13%	6%	-1%	-9%	-4%	9%
